Shown are actives, neighbours in structure and some others; about 5.7% of the full set was active somewhere.
hgDAF-12 ag – activates the H. glycines DAF-12 receptor ligand-binding domain | HEK293 GAL4-hgDAF12 UAS-luciferase reporter, agonist luminescence; normalized to butyrate control | activation, % at 6.8 µM | actives 1.8% (n = 370,000) | AID 687014;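 active = activation above a cutoff set at the mean of all screened compounds plus 3 SD, cut at about 10% in these data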;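 note: 0% = DMSO wells and 100% = sodium butyrate wells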
AHR act – activates the human aryl hydrocarbon receptor; P35869; AHR-responsive luciferase reporter cells, luminescence; activation, % at 5 µM; actives 2.5% (n = 320,000); AID 2796; in the data active = activation above about 47%;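 note: 0% = vehicle wells and 100% = reference agonist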
Target sequence (P35869 whole entry, looked up): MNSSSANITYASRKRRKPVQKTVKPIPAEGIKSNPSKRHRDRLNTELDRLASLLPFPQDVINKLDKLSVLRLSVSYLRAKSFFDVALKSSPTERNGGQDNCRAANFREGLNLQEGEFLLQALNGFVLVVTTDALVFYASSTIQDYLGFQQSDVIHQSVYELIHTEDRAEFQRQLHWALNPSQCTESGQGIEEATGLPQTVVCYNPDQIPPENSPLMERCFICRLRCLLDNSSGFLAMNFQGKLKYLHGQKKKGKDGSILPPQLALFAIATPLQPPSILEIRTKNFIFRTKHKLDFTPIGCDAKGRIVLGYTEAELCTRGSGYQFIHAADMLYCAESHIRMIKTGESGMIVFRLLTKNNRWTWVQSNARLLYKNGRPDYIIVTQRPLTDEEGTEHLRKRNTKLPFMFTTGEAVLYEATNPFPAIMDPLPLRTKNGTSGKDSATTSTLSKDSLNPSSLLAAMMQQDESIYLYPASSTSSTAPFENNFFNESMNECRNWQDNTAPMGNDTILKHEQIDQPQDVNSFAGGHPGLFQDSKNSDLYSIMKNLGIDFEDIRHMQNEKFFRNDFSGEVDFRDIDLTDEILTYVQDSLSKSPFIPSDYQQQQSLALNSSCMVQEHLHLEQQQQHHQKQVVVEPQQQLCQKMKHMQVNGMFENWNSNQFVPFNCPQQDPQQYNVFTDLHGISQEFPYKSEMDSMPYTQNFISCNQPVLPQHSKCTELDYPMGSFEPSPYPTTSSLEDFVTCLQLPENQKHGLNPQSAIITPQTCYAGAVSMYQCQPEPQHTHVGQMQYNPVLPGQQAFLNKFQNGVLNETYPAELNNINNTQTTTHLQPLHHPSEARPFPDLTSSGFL
ssDAF-12 act – S. stercoralis DAF-12 activation, primary screen; HEK293 ssDAF-12/GRIP1 lit1-tk-luc reporter, luminescence; % of 3 µM dafachronic acid response; activation, % at 6.8 µM; actives 1% (n = 370,000); AID 652126;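 active = activation above the mean over all tested compounds plus 3 SD, cut at about 0.9% in these data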;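 note: 0% = DMSO-only wells and 100% = 3 µM delta7-dafachronic acid wells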
DAX1 inh-1 – inhibits human nuclear receptor DAX1; HEK293 Gal4-DAX1 luciferase reporter, luminescence; inhibition, % at 6.75 µM; actives 0.99% (n = 340,000);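 active = inhibition above the mean over all tested compounds plus 3 SD, cut at about 4.2% in these data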;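 note: 0% = DAX1-transfected cells with DMSO and 100% = empty-vector control cells with DMSO; inhibition shows as a rise in luminescence from relieved DAX1 repression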
hcDAF-12 act – activates DAF-12 receptor from parasite H. contortus. actives 1.4% (n = 370,000). HEK293 hcDAF-12 lit1-tk-luc reporter, luminescence; 0% DMSO, 100% Δ7-dafachronic acid. activation, % at 6.8 µM;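 active = activation above the mean of all tested compounds plus 3 SD, cut at about 5.5% in these data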;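 note: 100% = response to 3 µM Δ7-dafachronic acid high control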
DAX1 inh-2 – inhibitors of DAX1 repression of SF-1 activated StAR promoter; HEK293T StAR-luciferase reporter, SF-1/DAX-1 repression relief; inhibition, % at 6.8 µM; actives 1.1% (n = 370,000);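 active = inhibition above the mean over all tested compounds plus 3 SD, cut at about 3.6% in these data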;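 note: 0% = DAX-1 cells with DMSO and 100% = cells lacking DAX-1 with DMSO; higher inhibition means more luminescence from relief of DAX-1 repression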
An asterisk follows results filed as active; / = not tested or not shown.

SMILES	hgDAF-12 ag	AHR act	ssDAF-12 act	DAX1 inh-1	hcDAF-12 act	DAX1 inh-2
CC1Cc2ccccc2N1C(=O)CSc1nnnn1Cc1ccccc1 (configuration not stated)	-2.5	47.7*	-1.0	0.7	-1.7	-1.0
Cn1c(=O)c2c(nc(NCC(O)CO)n2CCc2ccccc2)n(C)c1=O (configuration not stated)	1.6	3.9	-1.2	5.4*	1.0	-0.2
COc1cc(OC)cc(-c2sc3ccc(OC)cc3c2C#CC2(N)CCCCC2)c1	2.3	10.8	-0.6	0.1	0.2	-0.1
COC(=O)[C@@]12C[C@@H](CC(=O)NCCC(C)C)C(=O)N(CCc3ccc(OC)c(OC)c3)C1=CCC(C)(C)C2	0.5	/	-1.2	/	-2.1	4.4*
C=CCn1cc(F)c(=O)n(CC=C)c1=O	0.0	-0.1	0.6	-0.8	0.2	-0.1
CCCCC[C@@H](C)N1C[C@@H](COCc2ccccc2)Oc2cc(N3CC[C@@H](N(C)C)C3)ccc2S1(=O)=O	-1.0	/	-0.6	/	0.2	1.6
COc1cc2c(cc1NC(=O)COC(=O)[C@@H](NS(=O)(=O)c1cccc(Cl)c1)C(C)C)oc1ccccc12	2.1	57.3*	-0.7	-0.6	2.1	-0.4
CN(CC(=O)NCCCc1ccccc1)S(=O)(=O)c1ccc(Br)cc1	-0.5	1.9	-1.7	0.7	-1.4	-0.4
O=C(Nc1cccnc1)Nc1cccc([N+](=O)[O-])c1	2.2	76.7*	-1.2	1.1	6.5*	-0.4
COc1ccc(O)c(/C=C(\C#N)C(=O)Nc2cccnc2)c1	3.1	28.0	-1.0	1.9	-1.0	-0.1
O=C(Nc1ccc(Cl)c(Cl)c1)Nc1nnc(CSc2ccccc2)s1	2.4	5.4	-0.3	-1.2	1.2	1.3
Cn1cc(-c2csc(C(O)c3ccc(F)c(F)c3)n2)cn1 (configuration not stated)	-0.3	/	-1.2	/	-0.9	0.4
Cc1nc(SCC(=O)N(CC(C)C)C2CCS(=O)(=O)C2)c(C#N)c(C)c1C (configuration not stated)	-1.6	/	-1.3	0.5	-0.1	-1.2
COC(=O)/C=C1\S/C(=N\N=C\CC(=O)OC)NC1=O	0.4	7.5	-1.3	0.9	1.7	-0.2
O=C(c1ccco1)N1CCN(C2CN(C3CCCCC3)S(=O)(=O)C2)CC1 (configuration not stated)	-0.5	/	-0.9	/	-0.4	3.9*
CCCc1c(C(=O)N/N=C/c2ccco2)nnn1-c1nonc1N	3.0	11.8	-0.8	0.1	-1.4	-0.3
CCOC(=O)Nc1ccc2c(COC(=O)CNS(=O)(=O)c3cccc(Br)c3)cc(=O)oc2c1	-3.0	-2.5	-0.8	0.1	-0.2	0.2
CC(=O)Nc1cc2nn(-c3ccccc3)nc2cc1Cl	9.1	56.7*	0.2	1.8	4.1	2.4
O=S(=O)(c1ccc(Cl)nc1)N1CCN(Cc2ccc3c(c2)OCO3)CC1	11.1*	0.7	-1.1	2.3	-2.4	0.1
O=C(NC1CC1)C1CCN(C2CCN(C(=O)c3ccc4cccc(F)c4n3)CC2)CC1	0.3	5.2	-1.6	0.1	3.0	0.2
O=C(NCC(c1ccco1)N1CCCCC1)c1ccc(COc2ccccc2)cc1 (configuration not stated)	-1.0	-1.2	-0.9	-0.6	-2.6	-1.7
CC(=O)Nc1cccc(NC(=O)C(=O)c2cn(CC(=O)N3CCCC3)c3ccccc23)c1	5.3	/	1.2*	0.0	6.0*	1.6
CC(OC(=O)c1cccnc1Cl)C(=O)Nc1ccc2c(c1)OCCO2 (configuration not stated)	-0.9	5.7	-1.2	-1.2	-1.2	-0.5
C[C@@H]1CN([C@@H](C)CO)C(=O)c2cc(N(C)C)ccc2O[C@@H](C)CCCCO[C@@H]1CN(C)Cc1ccc2c(c1)OCO2	1.1	/	0.0	-0.3	3.5	0.8
Cc1nonc1CN(C)C(=O)c1cc(COc2ccc(F)cc2Cl)on1	4.0	5.1	-0.7	-0.8	-2.9	0.2
SMILES	hgDAF-12 ag	AHR act	ssDAF-12 act	DAX1 inh-1	hcDAF-12 act	DAX1 inh-2
CC(C)Cn1c(/C=N/Nc2nc3ccccc3[nH]2)nc2ccccc21	-2.3	/	-1.2	-1.4	-3.2	-1.5
COc1ccc(S(=O)(=O)Cc2ccc(C(=O)NCC(OC)OC)o2)cc1	-0.9	5.3	-1.0	2.3	-2.4	0.0
Cc1cc(C)n(-c2ccc(C(=O)OCC(=O)Nc3ccc(Cl)cc3[N+](=O)[O-])cc2)n1	-0.5	3.4	-0.3	0.0	3.5	-0.4
COC(=O)C1Cc2c([nH]c3ccccc23)CN1 (configuration not stated)	-0.5	44.0	0.1	0.3	-1.6	-0.6
COc1ccc(NC(=O)c2sc3nc(-c4cccnc4)ccc3c2N)cc1	2.5	-11.2	-1.5	-3.3	0.5	-0.5
C=CCNC(=O)c1ccc(S(=O)(=O)CC)c(Cl)c1Cl	0.3	0.3	-0.8	-0.8	-0.8	-0.3
CCn1cnc2cc(NC(=O)c3ccco3)ccc21	8.9	23.2	0.7	2.1	0.6	3.3
Cc1ccc(N=CC=C2OC(C)(C)C(C)(C)O2)cc1	3.8	2.7	-1.5	-0.7	5.7*	-0.1
O=C(CC1NCCNC1=O)Nc1ccc([N+](=O)[O-])cc1 (configuration not stated)	6.4	2.2	-0.6	/	0.6	0.4
COc1ccccc1C(=O)NCC1(c2ccccc2)CCCC1	-3.3	1.7	-2.3	-3.9	-2.2	-0.6
CC1=C(C(=O)OC(C)C)C(c2c[nH]c3ccccc23)n2ncnc2N1 (configuration not stated)	-0.8	7.4	0.7	0.9	5.7*	-0.1
O=c1cc(-c2ccccc2F)oc2ccccc12	11.1*	1.9	-0.7	0.2	0.8	2.1
CN1CCSc2ccc(C(=O)NCc3cccc(F)c3)cc21	3.0	67.0*	-1.6	0.7	-0.9	-0.7
O=C(Cc1nnc(NC(=O)c2ccccc2)s1)N/N=C\c1ccc(O)c(O)c1	3.1	56.2*	-0.8	-0.4	2.1	0.6
CCCCN(C(=O)NC(=O)Nc1ccccc1OC)S(C)(=O)=O	-0.5	58.1*	-1.1	-0.4	0.0	-0.2
CC(C)(C)OC(=O)NCCCCCNC(=O)c1[nH]cnc1C(=O)Nc1cc(Br)ccc1F	-0.6	/	-1.1	0.7	-1.9	0.7
COc1ccc(-c2cn(CCO)c(-c3ccc(Cl)nc3)n2)cc1	-0.4	44.7	-0.9	0.1	1.3	0.4
CN1C(C(=O)N2CCc3ccccc3C2)=CC(c2ccc(F)cc2)=NS1(=O)=O	0.8	11.2	-0.1	-0.2	3.0	-0.3
OCc1cc(Br)ccc1OCc1nc2ccccc2s1	/	48.0*	/	1.0	/	/
CCOC(=O)C1CCN(C(=O)/C=C/c2ccccc2)CC1	11.9*	9.0	-1.1	-1.4	1.1	0.5
C/C(=N\NC(=O)c1cc2c(s1)CCC(C)C2)c1ccncc1 (configuration not stated)	1.6	55.9*	-1.8	-0.8	-1.9	0.2

From PubChem
